Assay outcomes: PubChem BioAssay, SRMLSC
Spn MK inh: blocks S. pneumoniae mevalonate kinase | purified MK, PK/LDH-coupled NADH absorbance 340 nm | inhibition, % at 10 µM | 0.48% of 65,000 active;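 active means ranked among the strongest by inhibition in the single 10 µM screen, a fixed top-ranked set picked for dose follow-up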
Fluor 339 460: intrinsic fluorescence of library compounds, ex339/em460 – biochemical, MLSMR library, data from DPM-DC assay, artefact control, profiling panel; 5.5% of 65,000 active; compound autofluorescence, ex339/em460 nm, NADH buffer; active compounds read high; 1 = no-compound wells, NADH background; fluorescence fold increase at 10 µM; AID 709;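 active means at 10 µM, mean starting fluorescence two-fold or more over control wells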;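 further: signal is the first read of a kinetic run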
Spn DPM-DC inh: inhibitors of Streptococcus pneumoniae diphosphomevalonate decarboxylase | purified DPM-DC, PK/LDH coupled NADH fluorescence | calls only at 10 µM | 0.49% of 65,000 active;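 active means the 320 compounds with the highest percent inhibition in the single-dose primary screen, excluding strongly autofluorescent ones, cut at about 32% in these data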;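 further: kinetic rate of NADH fluorescence loss reporting ADP formed by the decarboxylase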
Abs 340nm: compounds absorbing at 340 nm; compound absorbance at 340 nm, fold over control; 65,000 tested, under 10 active; fold change at 10 µM; AID 708;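 active means at 10 µM dose, initial 340 nm absorbance at least 2 fold that of control wells; inactive means change under 2 fold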;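 further: initial absorbance extrapolated from kinetic A340 decline of NADH oxidation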
Spn PMK inh: blocks S. pneumoniae phosphomevalonate kinase. inhibition, % at 10 µM. 0.49% of 65,000 active. AID 539. purified PMK, PK/LDH-coupled NADH absorbance 340 nm;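 active means top-ranked compounds by inhibition in the single 10 µM screen, taking a fixed number of the strongest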;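 further: 0% = full reaction with DMSO carrier and 100% = background rate without enzyme reaction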
NADH coupling: inhibitors of enzymes used to reach an NAD/NADH endpoint. coupled PK/LDH NADH assays, four targets. IC50, µM (top dose mostly 10 µM), inactives show top-dose inhibition. 0.02% of 65,000 active. AID 774;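 active means single-dose screening hits from any of four coupled enzyme assays that gave an IC50 when retested across doses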;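 further: the DPM-DC format reads NADH fluorescence rather than 340 nm absorbance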
The depositor's hits bear a star. This is a sample that favours compounds with a hit; in the whole collection about 6.3% have one here.

Results for Cn1c(O)c(C=NCCCN2CCCC2=O)c(=O)n(C)c1=O ?
Spn MK inh: 5; Fluor 339 460: 1.1; Spn DPM-DC inh: inactive; Abs 340nm: 1; Spn PMK inh: 14; NADH coupling: 6%

What do the screens show for `CC(C)OCCCNC(=O)c1c(N)n(Cc2cccs2)c2nc3ccccc3nc12`?
Spn MK inh: 0; Fluor 339 460: 3*; Abs 340nm: 1; Spn PMK inh: 6; NADH coupling: 1%

How did O=c1[nH]c(=O)n(Cc2ccco2)c(O)c1C=NCCCn1ccnc1 do in these assays?
Spn MK inh: inactive; Fluor 339 460: 1; Spn DPM-DC inh: inactive; Abs 340nm: 1.1; Spn PMK inh: 0; NADH coupling: 0%

Results for CCCCSP1(=S)NCCCN1 ?
Spn MK inh: 6; Fluor 339 460: 1; Spn DPM-DC inh: inactive; Abs 340nm: 0.96; Spn PMK inh: 9; NADH coupling: 5%

How did C(#CCN1CCOCC1)COCc1ccccc1 do in these assays?
Spn MK inh: 4; Fluor 339 460: 1.2; Spn DPM-DC inh: inactive; Abs 340nm: 1; Spn PMK inh: 13; NADH coupling: 6%

How did Cc1cc(C)n2c(Br)c(CN3CC4CC(C3)c3cccc(=O)n3C4)nc2n1 (stereo not given) do in these assays?
Spn MK inh: 7; Fluor 339 460: 1.1; Spn DPM-DC inh: inactive; Abs 340nm: 1.1; Spn PMK inh: 4; NADH coupling: 5%

How did COCCOC(=O)c1c(N)n(Cc2ccco2)c2nc3ccccc3nc12 do in these assays?
Spn MK inh: 9; Fluor 339 460: 2.3*; Abs 340nm: 1.1; Spn PMK inh: 8; NADH coupling: 9%

Results for CCn1nc(-c2ccccc2)nc2c(=O)n(C)c(=O)nc1-2 ?
Spn MK inh: 11; Fluor 339 460: 0.67; Spn DPM-DC inh: active; Abs 340nm: 0.8; Spn PMK inh: 11; NADH coupling: 33µM*

What do the screens show for `CCC(C)N1C(=O)NC(=O)C2(Cc3cc(C)ccc3N(C)C2)C1=O` (stereo not given)?
Spn MK inh: 8; Fluor 339 460: 1; Spn DPM-DC inh: inactive; Abs 340nm: 1; Spn PMK inh: 5; NADH coupling: 4%

How did COCCCNC(=O)c1c(NC(=O)c2ccco2)n(Cc2ccccc2)c2nc3ccccc3nc12 do in these assays?
Spn MK inh: 7; Fluor 339 460: 3.8*; Abs 340nm: 1.1; Spn PMK inh: 11; NADH coupling: 9%

How did COCCCn1c(N)c(C(=O)OCCOC)c2nc3ccccc3nc21 do in these assays?
Spn MK inh: 11; Fluor 339 460: 3.8*; Abs 340nm: 1.1; Spn PMK inh: 14; NADH coupling: 13%

Results for C=CCn1c(O)c(C(C)=NC2CC2)c(=O)[nH]c1=O ?
Spn MK inh: 0; Fluor 339 460: 1.1; Spn DPM-DC inh: inactive; Abs 340nm: 1.1; Spn PMK inh: 13; NADH coupling: 4%

How did CCOC(=O)c1c(C)n(Cc2ccco2)c2ccc(OC)cc12 do in these assays?
Spn MK inh: 0; Fluor 339 460: 1.1; Spn DPM-DC inh: inactive; Abs 340nm: 1.1; Spn PMK inh: 0; NADH coupling: 0%

What do the screens show for `CCCCNC(=O)c1c(N)n(CCCOC)c2nc3ccccc3nc12`?
Spn MK inh: 3; Fluor 339 460: 2.4*; Abs 340nm: 1; Spn PMK inh: 0; NADH coupling: 1%

Results for Cc1cc(OCC(=O)O)c2c3c(c(=O)oc2c1)CCCC3 ?
Spn MK inh: 8; Fluor 339 460: 2.5*; Abs 340nm: 1; Spn PMK inh: 1; NADH coupling: 3%

What do the screens show for `Cc1cc(OCC(=O)Nc2c(C)n(C)n(-c3ccccc3)c2=O)c2c3c(c(=O)oc2c1)CCC3`?
Spn MK inh: 2; Fluor 339 460: 2.1*; Spn DPM-DC inh: inactive; Abs 340nm: 1.1; Spn PMK inh: 10; NADH coupling: 7%

Results for CCCCOC(=O)C1=C(N)OC2=C(C(=O)CC(C)(C)C2)[C@]12C(=O)N(C)c1ccccc12 ?
Spn MK inh: 2; Fluor 339 460: 1.1; Spn DPM-DC inh: inactive; Abs 340nm: 1; Spn PMK inh: 9; NADH coupling: 4%

How did CCOC(=O)c1c(N)n(CCCOC(=O)c2ccco2)c2nc3ccccc3nc12 do in these assays?
Spn MK inh: 9; Fluor 339 460: 4*; Abs 340nm: 1.1; Spn PMK inh: 13; NADH coupling: 11%

How did CC(C)OC(=O)c1c(N)n(Cc2ccco2)c2nc3ccccc3nc12 do in these assays?
Spn MK inh: 5; Fluor 339 460: 2.3*; Abs 340nm: 1.1; Spn PMK inh: 27; NADH coupling: 16%

What do the screens show for `CCOC(=O)c1c(-c2ccc(OC)cc2)oc2ccc(OC(=O)N(C)C)cc12`?
Spn MK inh: 1; Fluor 339 460: 3.8*; Abs 340nm: 1.1; Spn PMK inh: 11; NADH coupling: 6%

What do the screens show for `Cc1nn(Cc2ccccc2Cl)c(Cl)c1C(=O)OCC(=O)NCc1ccco1`?
Spn MK inh: 6; Fluor 339 460: 1.1; Spn DPM-DC inh: inactive; Abs 340nm: 0.99; Spn PMK inh: 0; NADH coupling: 1%

Results for O=S1(=O)CC2(N3CCOCC3)CCCCCCC21 (stereo not given) ?
Spn MK inh: 4; Fluor 339 460: 1.1; Spn DPM-DC inh: inactive; Abs 340nm: 0.99; Spn PMK inh: 15; NADH coupling: 6%

Results for CCOC(=O)c1c(C)n(CCOC)c2ccc(O)cc12 ?
Spn MK inh: 0; Fluor 339 460: 1.1; Spn DPM-DC inh: inactive; Abs 340nm: 1; Spn PMK inh: 2; NADH coupling: 1%

What do the screens show for `O=P(C(c1c[nH]c2ccccc12)N1CCOCC1)(N1CCOCC1)N1CCOCC1` (stereo not given)?
Spn MK inh: 0; Fluor 339 460: 1.1; Spn DPM-DC inh: inactive; Abs 340nm: 1; Spn PMK inh: 13; NADH coupling: 4%

Results for Nc1c(C(=O)NC2CCCC2)c2nc3ccccc3nc2n1CC1CCCO1 (stereo not given) ?
Spn MK inh: 11; Fluor 339 460: 3.7*; Abs 340nm: 1; Spn PMK inh: 11; NADH coupling: 11%

Results for CCCOC(=O)COc1cc(C)cc2oc(=O)c3c(c12)CCC3 ?
Spn MK inh: 5; Fluor 339 460: 2.2*; Abs 340nm: 1; Spn PMK inh: 6; NADH coupling: 6%

What do the screens show for `Nc1c(C(=O)OCC2CCCO2)c2nc3ccccc3nc2n1Cc1cccs1` (stereo not given)?
Spn MK inh: 0; Fluor 339 460: 2.1*; Abs 340nm: 1.1; Spn PMK inh: 15; NADH coupling: 8%

Results for CC(=O)c1c(C)n(CC2CCCO2)c2ccc(O)cc12 (stereo not given) ?
Spn MK inh: 9; Fluor 339 460: 1.1; Spn DPM-DC inh: inactive; Abs 340nm: 1.1; Spn PMK inh: 9; NADH coupling: 6%
